According to PubChem BioAssay AID1159580 (chemical genetic matrix, 2015):
The whole screen tested about 5,500 compounds, of which about 2,000 (36%) were called active. Not shown: some 18% with an inconclusive outcome. No stated cut-off is given here; in the data, active means normalized growth mostly below about 0.91 (no sharp cut-off); inconclusive means no clear call, values can overlap the other calls; inactive means mostly above about 0.92. The list shows a part of the results.

Assay: chemical genetic growth profiling, strain panel (AID 1159580);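 further: tested at 20 µM; growth read once vehicle control cultures reached saturation at 30 °C; 1 = growth at the plate median or of vehicle wells; lower values mean less growth of the strain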
Conditions: growth OD
[1] = S. cerevisiae deletion strains, locus YAL013W, strain DEP1, active compounds read low
[2] = S. cerevisiae deletion strains, locus YAL040C, strain CLN3, active compounds read low
[3] = S. cerevisiae deletion strains, locus YCL061C, strain MRC1 (second series), active compounds read low
[4] = S. cerevisiae deletion strains, locus YCL061C, strain MRC1, active compounds read low
[5] = S. cerevisiae deletion strains, locus YDR150W, strain NUM1, active compounds read low
[6] = S. cerevisiae deletion strains, locus YDR363W, strain ESC2, active compounds read low
[7] = S. cerevisiae deletion strains, locus YER002W, strain NOP16, active compounds read low
[8] = S. cerevisiae deletion strains, locus YGR229C, strain SMI1, active compounds read low
[9] = S. cerevisiae deletion strains, locus YHR030C, strain SLT2, active compounds read low
[10] = S. cerevisiae deletion strains, locus YMR307W, strain GAS1, active compounds read low
[11] = S. cerevisiae deletion strains, locus YNL128W, strain TEP1, active compounds read low
[12] = S. cerevisiae deletion strains, locus YNL175C, strain NOP13, active compounds read low
[13] = S. cerevisiae deletion strains, locus YNL197C, strain WHI3, active compounds read low
[14] = S. cerevisiae deletion strains, locus YNL224C, strain SQS1, active compounds read low
[15] = S. cerevisiae deletion strains, locus YOR083W, strain WHI5 (second series), active compounds read low
[16] = S. cerevisiae deletion strains, locus YPL055C, strain LGE1, active compounds read low
[17] = S. cerevisiae deletion strains, locus YPL241C, strain CIN2, active compounds read low
[18] = S. cerevisiae deletion strains, locus YGR078C, strain PAC10, active compounds read low
[19] = S. cerevisiae deletion strains, locus YJR075W, strain HOC1, active compounds read low
[20] = S. cerevisiae deletion strains, locus YMR263W, strain SAP30, active compounds read low
[21] = S. cerevisiae deletion strains, locus YNL322C, strain KRE1, active compounds read low

Measured: normalized growth

Oc1cc2c(cc1O)C(c1ccccc1)CNCC2 (configuration not stated)
inactive: [1] 0.977 | S. cerevisiae deletion strains, locus YAL021C, strain ccr4, active compounds read low 0.972 | S. cerevisiae deletion strains, locus YAL026C, strain drs2, active compounds read low 0.988 | S. cerevisiae deletion strains, locus YAL030W, strain snc1, active compounds read low 1.01 | [2] 1.03 | S. cerevisiae deletion strains, locus YBL061C, strain skt5, active compounds read low 0.996 | S. cerevisiae deletion strains, locus YBR009C, strain hhf1, active compounds read low 1.05 | S. cerevisiae deletion strains, locus YBR023C, strain chs3, active compounds read low 0.998 | S. cerevisiae deletion strains, locus YBR171W, strain sec66, active compounds read low 0.912 | S. cerevisiae deletion strains, locus YBR231C, strain swc5, active compounds read low 1.01 | S. cerevisiae deletion strains, locus YBR279W, strain paf1, active compounds read low 0.988 | S. cerevisiae deletion strains, locus YCL011C, strain gbp2, active compounds read low 0.984 | S. cerevisiae deletion strains, locus YCL016C, strain dcc1, active compounds read low 1 | [3] 0.982 | [4] 0.992 | S. cerevisiae deletion strains, locus YCL069W, strain vba3, active compounds read low 1 | S. cerevisiae deletion strains, locus YCR088W, strain abp1, active compounds read low 0.999 | S. cerevisiae deletion strains, locus YDL005C, strain med2, active compounds read low 1 | S. cerevisiae deletion strains, locus YDL040C, strain nat1, active compounds read low 1.01 | S. cerevisiae deletion strains, locus YDR001C, strain nth1, active compounds read low 0.994 | S. cerevisiae deletion strains, locus YDR069C, strain doa4, active compounds read low 0.974 | S. cerevisiae deletion strains, locus YDR137W, strain rgp1, active compounds read low 0.967 | [5] 0.963 | S. cerevisiae deletion strains, locus YDR159W, strain sac3, active compounds read low 1.01 | S. cerevisiae deletion strains, locus YDR195W, strain ref2 1.07 | S. cerevisiae deletion strains, locus YDR297W, strain sur2, active compounds read low 0.996 | S. cerevisiae deletion strains, locus YDR334W, strain swr1, active compounds read low 0.963 | S. cerevisiae deletion strains, locus YDR335W, strain msn5, active compounds read low 0.979 | [6] 0.983 | S. cerevisiae deletion strains, locus YDR392W, strain spt3, active compounds read low 0.845 | S. cerevisiae deletion strains, locus YEL003W, strain gim4, active compounds read low 0.976 | S. cerevisiae deletion strains, locus YEL037C, strain rad23, active compounds read low 1 | S. cerevisiae deletion strains, locus YEL061C, strain CIN8 (second series), active compounds read low 0.99 | [7] 1 | S. cerevisiae deletion strains, locus YER015W, strain faa2, active compounds read low 1.02 | S. cerevisiae deletion strains, locus YER016W, strain bim1, active compounds read low 1.01 | S. cerevisiae deletion strains, locus YER111C, strain swi4, active compounds read low 0.993 | S. cerevisiae deletion strains, locus YER155C, strain BEM2 (second series), active compounds read low 1.01 | S. cerevisiae deletion strains, locus YFR010W, strain ubp6, active compounds read low 0.95 | S. cerevisiae deletion strains, locus YGL167C, strain pmr1, active compounds read low 0.994 | S. cerevisiae deletion strains, locus YGL173C, strain kem1, active compounds read low 1 | S. cerevisiae deletion strains, locus YGL227W, strain vid30, active compounds read low 1.01 | S. cerevisiae deletion strains, locus YGL240W, strain doc1, active compounds read low 1.05 | S. cerevisiae deletion strains, locus YGL253W, strain hxk2, active compounds read low 0.991 | [8] 0.958 | S. cerevisiae deletion strains, locus YHR013C, strain ard1, active compounds read low 0.96 | S. cerevisiae deletion strains, locus YHR027C, strain rpn1, active compounds read low 0.989 | [9] 0.986 | S. cerevisiae deletion strains, locus YHR079C, strain IRE1, active compounds read low 0.989 | S. cerevisiae deletion strains, locus YHR142W, strain chs7, active compounds read low 0.916 | S. cerevisiae deletion strains, locus YJL092W, strain hpr5, active compounds read low 0.974 | S. cerevisiae deletion strains, locus YJL095W, strain BCK1 (second series), active compounds read low 1.01 | S. cerevisiae deletion strains, locus YJL095W, strain BCK1, active compounds read low 0.98 | S. cerevisiae deletion strains, locus YJL115W, strain asf1, active compounds read low 0.991 | S. cerevisiae deletion strains, locus YJL129C, strain trk1, active compounds read low 0.921 | S. cerevisiae deletion strains, locus YJL154C, strain vps35, active compounds read low 1 | S. cerevisiae deletion strains, locus YJL164C, strain tpk1, active compounds read low 0.967 | S. cerevisiae deletion strains, locus YJL166W, strain qcr8, active compounds read low 0.995 | S. cerevisiae deletion strains, locus YJL187C, strain SWE1, active compounds read low 1 | S. cerevisiae deletion strains, locus YJR066W, strain TOR1, active compounds read low 0.943 | S. cerevisiae deletion strains, locus YKL160W, strain elf1, active compounds read low 0.942 | S. cerevisiae deletion strains, locus YKR026C, strain gcn3, active compounds read low 0.995 | S. cerevisiae deletion strains, locus YKR091W, strain srl3, active compounds read low 1 | S. cerevisiae deletion strains, locus YLL001W, strain dnm1, active compounds read low 0.989 | S. cerevisiae deletion strains, locus YLL026W, active compounds read low 1 | S. cerevisiae deletion strains, locus YLL041C, strain sdh2, active compounds read low 0.989 | S. cerevisiae deletion strains, locus YLR027C, strain aat2, active compounds read low 0.977 | S. cerevisiae deletion strains, locus YLR113W, strain HOG1, active compounds read low 0.979 | S. cerevisiae deletion strains, locus YLR221C, strain rsa3, active compounds read low 0.948 | S. cerevisiae deletion strains, locus YLR258W, strain gsy2, active compounds read low 1.02 | S. cerevisiae deletion strains, locus YLR262C, strain YPT6 (second series), active compounds read low 0.919 | S. cerevisiae deletion strains, locus YLR320W, strain mms22, active compounds read low 0.966 | S. cerevisiae deletion strains, locus YLR342W, strain FKS1, active compounds read low 0.994 | S. cerevisiae deletion strains, locus YLR357W, strain rsc2, active compounds read low 1.04 | S. cerevisiae deletion strains, locus YLR370C, strain arc18, active compounds read low 0.991 | S. cerevisiae deletion strains, locus YLR384C, strain iki3, active compounds read low 1.01 | S. cerevisiae deletion strains, locus YML120C, strain ndi1, active compounds read low 0.94 | S. cerevisiae deletion strains, locus YMR058W, strain fet3, active compounds read low 0.945 | S. cerevisiae deletion strains, locus YMR125W, strain sto1, active compounds read low 1.02 | S. cerevisiae deletion strains, locus YMR129W, active compounds read low 0.984 | S. cerevisiae deletion strains, locus YMR205C, strain PFK2, active compounds read low 1.06 | S. cerevisiae deletion strains, locus YMR231W, strain pep5, active compounds read low 1.02 | [10] 0.992 | S. cerevisiae deletion strains, locus YNL071W, strain lat1, active compounds read low 0.964 | [11] 0.981 | [12] 1.04 | S. cerevisiae deletion strains, locus YNL183C, strain NPR1, active compounds read low 0.952 | [13] 1.03 | S. cerevisiae deletion strains, locus YNL209W, strain ssb2, active compounds read low 0.997 | [14] 0.993 | S. cerevisiae deletion strains, locus YNL248C, strain rpa49, active compounds read low 0.93 | S. cerevisiae deletion strains, locus YNL322C, strain KRE1 (second series), active compounds read low 0.989 | S. cerevisiae deletion strains, locus YNR049C, strain mso1, active compounds read low 1 | S. cerevisiae deletion strains, locus YOR001W, strain rrp6, active compounds read low 0.918 | S. cerevisiae deletion strains, locus YOR070C, strain gyp1, active compounds read low 0.992 | S. cerevisiae deletion strains, locus YOR080W, strain dia2, active compounds read low 1 | [15] 1.02 | S. cerevisiae deletion strains, locus YOR083W, strain WHI5, active compounds read low 0.922 | S. cerevisiae deletion strains, locus YOR106W, strain vam3, active compounds read low 0.919 | S. cerevisiae deletion strains, locus YOR231W, strain MKK1, active compounds read low 0.941 | S. cerevisiae deletion strains, locus YOR265W, strain rbl2, active compounds read low 0.997 | S. cerevisiae deletion strains, locus YOR270C, strain vph1, active compounds read low 0.967 | S. cerevisiae deletion strains, locus YOR290C, strain snf2, active compounds read low 0.92 | S. cerevisiae deletion strains, locus YPL051W, strain arl3, active compounds read low 0.938 | [16] 0.948 | S. cerevisiae deletion strains, locus YPL078C, strain atp4, active compounds read low 0.945 | S. cerevisiae deletion strains, locus YPL106C, strain sse1, active compounds read low 0.972 | S. cerevisiae deletion strains, locus YPL240C, strain hsp82, active compounds read low 0.983 | [17] 0.997 | S. cerevisiae deletion strains, locus YPL256C, strain CLN2, active compounds read low 0.984

Oc1cc2c(cc1O)[C@H]1c3ccccc3CN[C@@H]1CC2
inactive: [2] 1.01 | [6] 0.985 | [7] 1.03 | [18] 1 | [20] 1 | [11] 1.01 | [12] 1.03 | [13] 1.02 | [14] 1.02 | [15] 1.01
active: [1] 0.9 | [3] 0.845 | [5] 0.848 | [8] 0.685 | [19] 0.843 | [10] 0.871 | [16] 0.864 | [17] 0.925

NC1CCc2cc(O)c(O)cc2C1 (configuration not stated)
inactive: [1] 0.978 | [2] 1.01 | [3] 1.01 | [5] 1.01 | [6] 0.979 | [7] 1.02 | [18] 1.04 | [19] 0.985 | [20] 0.997 | [11] 1.01 | [12] 1.02 | [13] 1.01 | [14] 1.01 | [15] 1.08 | [16] 0.976

CC(C)(C)c1ccc(S(=O)(=O)/C=C/C#N)cc1
inactive: [21] 1.01
active: [1] 0.234 | [2] 0.0822 | [7] 0.139 | [18] 0.0608 | [11] 0.0795 | [12] 0.227 | [13] 0.0935 | [14] 0.255 | [15] 0.0681

Cn1nccc1NS(=O)(=O)c1ccc(C(C)(C)C)cc1
inactive: [1] 0.982 | S. cerevisiae deletion strains, locus YBR229C, strain ROT2, active compounds read low 0.97 | [4] 0.982 | S. cerevisiae deletion strains, locus YDL101C, strain DUN1, active compounds read low 0.983 | [5] 0.992 | S. cerevisiae deletion strains, locus YEL061C, strain CIN8, active compounds read low 0.984 | [18] 0.985 | [8] 0.981 | [9] 0.948 | S. cerevisiae deletion strains, locus YHR087W, strain rtc3, active compounds read low 0.973 | S. cerevisiae deletion strains, locus YJR043C, strain POL32, active compounds read low 0.978 | [19] 0.987 | S. cerevisiae deletion strains, locus YKL190W, strain CNB1, active compounds read low 0.96 | S. cerevisiae deletion strains, locus YLR039C, strain RIC1, active compounds read low 0.92 | S. cerevisiae deletion strains, locus YLR058C, strain SHM2 (second series), active compounds read low 0.975 | S. cerevisiae deletion strains, locus YLR085C, strain ARP6, active compounds read low 1.08 | S. cerevisiae deletion strains, locus YLR262C, strain YPT6, active compounds read low 0.82 | S. cerevisiae deletion strains, locus YML094W, strain GIM5, active compounds read low 1.03 | S. cerevisiae deletion strains, locus YMR219W, strain ESC1, active compounds read low 0.985 | [20] 0.979 | [11] 0.968 | S. cerevisiae deletion strains, locus YNL153C, strain GIM3, active compounds read low 0.989 | S. cerevisiae deletion strains, locus YNL298W, strain CLA4 (second series), active compounds read low 0.948 | [21] 0.98 | S. cerevisiae deletion strains, locus YNR030W, strain Alg12, active compounds read low 1 | [16] 1.03 | [17] 1.01 | S. cerevisiae deletion strains, locus YPR135W, strain CTF4, active compounds read low 0.929 | S. cerevisiae strains, strain wild type, active compounds read low 0.959
